High-throughput results: PubChem BioAssay, National Center for Advancing Translational Sciences (NCATS)
This excerpt belongs to a sample that is enriched for hits.
L3MBTL1 inh: blocks human L3MBTL1 | AlphaScreen L3MBTL1–H3K9me1 peptide binding | Potency, µM (doses to about 57.1 µM), for inactives: at the highest dose activity, negative = inhibition, most hits filed as inhibitors | hit rate 0.66% among 230,000 | AID 485360; active means well fitted inhibition curve with a large enough effect; inconclusive means small, poorly fitted or top-dose-only effect; inactive means no such curve, though single readings can be large or run the other way; further: potency means the concentration at half of the fitted maximal effect; nearly all actives have a fitted effect of over 60% in size
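First, the protein-peptide complex forms for 30 min at room temperature (L3MBTL1 50 nM, biotinylated H3K9me1 peptide 75 nM). Next, compounds are pin-transferred and incubated 30 min. Finally, AlphaScreen beads are added and read after 30 min.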
JMJD2E inh: inhibitors of human JMJD2E histone demethylase; B2RXH2; JMJD2E catalytic domain, FDH-coupled NADH fluorescence (FDH is formaldehyde dehydrogenase); Potency, µM (titrated, usually from 57.1 µM), for inactives: top-dose activity change, negative = inhibition, most hits filed as inhibitors; hit rate 1.6% among 230,000; active means well fitted inhibition curve with a large enough effect, not every such curve was filed as active; inconclusive means small, poorly fitted or top-dose-only effect, or another doubt; inactive means no such curve, though single readings can be large or run the other way;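 further: potency means the concentration at half of the fitted maximal effect; 0% = wells with enzyme and -100% = buffer wells without enzyme; nearly all actives have a fitted effect of over 50% in size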
Six1-Eya2 inh: Six1/Eya2 interaction inhibition; Q15475+O00167; AlphaScreen GST-Six1/His-Eya2 binding, biochemical; stronger effect = lower value; activity change, % (test concentration not listed); hit rate 0.56% among 360,000
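Compounds are tested against tagged Six1 and Eya2 proteins bridged by glutathione donor and nickel acceptor beads; after a one-hour incubation at 37 °C without light, AlphaScreen emission is recorded.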
CtBP-E1A blk: inhibitors of CtBP/E1A interaction; AlphaScreen GST-E1A/His-CtBP binding, 1536-well; stronger effect = lower value; activity change, % (no concentration beside the values); hit rate 0.49% among 340,000; AID 651724
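In 5 uL wells, 23 nL compound meets equimolar GST-E1A and His-CtBP (5X stock 125 nM each) for 2 h, 37 °C. Beads (5X, 50 ug/mL) then 1 h, 37 °C, dark.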
Numbers without * were called inactive; ? = inconclusive; · = not tested or not shown; ! = not confirmed by another sample; [ ] = remark or other dose. Unless noted, no stated cut-off is given here; in the data, active means activity change below about -65%; inconclusive means mostly about -30% to -63%; inactive means weaker than that. Unless noted, on the % scale 0 is the no-effect control and ±100 the full control effect.

SMILES | L3MBTL1 inh | JMJD2E inh | Six1-Eya2 inh | CtBP-E1A blk
Cc1cc(C2CCCCC2)n(O)c(=O)c1 | -28% | 10µM* | -1 | ?
O=C(COc1cccc2cccnc12)N/N=C/c1cccn1-c1ccc(F)cc1 | -22% | -1% | -26 | -18
NCCC[C@@H](CC(=O)N[C@@H]1CCNC[C@H]1C(=O)N[C@H](CC(=O)N[C@@H](CCC(=O)O)CC(=O)O)Cc1c[nH]c2ccccc12)NC(=O)C[C@H](CO)NC(=O)[C@@H]1CCCC[C@H]1N | · | -3% | · | ·
C=CCN=c1scc(-c2ccco2)n1/N=C/c1ccc(O)c(O)c1O | 18µM* | 11µM* | -67* | -78*
CCOc1cc(CNc2ccc(N3CCOCC3)cc2)cc(Br)c1OCC | 32µM* | -14% | -27 | -67*
CC(C)C(=O)N(c1ccc2oc(=O)sc2c1)S(=O)(=O)c1cccs1 | -6% | -2% | -21 | -1
CCn1c(=O)n(CC)c2cc(N3CCCC3)c(NC(=O)c3cccc(OC)c3)cc21 | · | · | -5 | ·
CCOc1ccccc1-c1c2cc(O)c(=O)cc-2oc2cc(O)c(O)cc12 | 1.3µM* | -9% | ? | 3
CCCC(=O)NC(c1ccc(N(C)C)cc1)c1ccc2cccnc2c1O (stereo not drawn) | ? | · | -69* | -92*
Cc1ccc(/C=[N+](\[O-])c2ccc(N(C)C)cc2)c2nsnc12 | ? | 14µM* | ? | -25
CC(/C=N/n1c(-c2cccnc2)n[nH]c1=S)=C\c1ccco1 | ? | -29% | -14 | -14
Cc1cccc2nc(C(=O)Nc3cccc(C(=O)NC4CC4)c3)cn12 | 2% | · | -5 | ·
O=C(COC(=O)/C=C/c1cccc(Br)c1)Nc1cccc(S(=O)(=O)NC2=NCCC2)c1 | -1% | · | -20 | ·
O=[N+]([O-])c1ccccc1N/N=C/c1cccc(O)c1O | · | -2% | -16 | -10
O=C(N/N=C/c1ccc(O)c(O)c1)c1cccc(S(=O)(=O)N2CCCCC2)c1 | -3% | 16µM* | -9 | -17
Cc1ccccc1NC(=O)/C(C#N)=C\c1cc(C)n(-c2ccc(C(=O)O)cc2)c1C | · | 20µM* | -12 | 2
C/C(CC(=O)Nc1ccc2c(c1)OCCO2)=N\NC(=O)c1ccccc1Cl | · | · | 13 | -8
Cc1cc(NC(=O)Nc2cccc(Cl)c2)n(-c2ccccc2)n1 | 8% | 1% | 6 | 2
Oc1cc(Nc2ccncc2)cc2cccnc12 | 22µM* | · | · | ·
O=C(N/N=C/c1cn(-c2cccs2)nc1-c1ccccc1)c1ccccc1O | 6% | 5% | -78* | -76*
COc1ccc(OC)c(NC(=O)CC(NC(C)=O)c2ccccc2)c1 (stereo not drawn) | · | -1% | -3 | 0
C=C(C(C)=O)C(O)/C=C/c1ccco1 (stereo not drawn) | · | -4% | · | ·
C=C(C)C(=O)NNc1ccccc1 | 8% | 14µM* | -1 | 6
CC(=NNC(=O)c1ccncc1)c1ccccc1O | · | · | -71* | -75*
COc1cc(OC)cc(C(=O)Nc2cccc3cccnc23)c1 | 8% | · | 7 | -5
SMILES | L3MBTL1 inh | JMJD2E inh | Six1-Eya2 inh | CtBP-E1A blk
CC1=CC(=Nc2c(C)n(C)n(-c3ccccc3)c2=O)C=CC1=O | -4% | 1.8µM* | · | ·
CC(=O)O[C@@H]1CC2C(C)(C)C(=O)C=C[C@]2(C)C2CC[C@]3(C)C(=CC[C@H]3C3CO[C@@H](C(C)(C)O)[C@H](O)C3)[C@@]21C (stereo partly drawn) | · | 0% | · | ·
Cc1cc(C)c(S(=O)(=O)N2CCOC2CNC(=O)C(=O)NCCCn2ccnc2)c(C)c1 (stereo not drawn) | · | 3% | -70* | ?
O=C(Cc1cccs1)NNC(=O)C12CC3CC(CC(C3)C1)C2 | 0% | -3% | 3 | ·
CCCOC(=O)Nc1nc2ccccc2o1 | -2% | 2% | -6 | -9
O=C(O)C1CCC2CCCC21 (stereo not drawn) | · | · | 11 | 12
Cn1c2ccccc2c2n[nH]c(=S)nc21 | 2% | · | -83* | -79*
O=[N+]([O-])c1ccc(O)c2ncccc12 | ? | ? | -91* | -96*
NC(Cc1ccc(F)cc1)c1csc(Nc2cc(NCc3ccco3)ncn2)n1 (stereo not drawn) | · | · | ? | -76*
CC(=O)NC1=NN(C(C)=O)C(C)(c2ccc3ccccc3c2)S1 (stereo not drawn) | 2% | 4% | -2 | 0
